G9a inh – blocks human histone lysine methyltransferase G9a; G9a H3K9 monomethylation, AlphaScreen, 2 h; 8.8% of 350,000 active; AID 504332; Potency, µM (titrated, usually from 102 µM), actives largely listed as inhibitors; note: nearly all actives have a fitted effect of over 75% in size
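Chemiluminescent proximity detection of H3K9 monomethylation, read after 10 min bead incubation in the dark. Reaction: 20 nM G9a, 500 nM biotin-H3K9 peptide, 20 uM SAM cofactor, 2 h, room temperature, following 15 min enzyme-compound preincubation.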
PLK1 PBD block – inhibitors of human PLK1 polo-box domain binding | Plk1 PBD binding of FITC phosphopeptide, fluorescence polarization | P53350 | AID 720504 | Potency, µM, actives largely listed as inhibitors | 2.8% of 360,000 active; note: series mostly up to about 57 µM; nearly all actives have a fitted effect of over 65% in size
ALOX12 inh – ALOX12 (human) lipoxygenase inhibition; P18054; purified 12hLO, xylenol orange hydroperoxide absorbance; Potency, µM (series often up to 108 µM), actives largely listed as inhibitors; 1.1% of 580,000 active
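Hydroperoxide product was detected by ferrous iron/xylenol orange as the 573 to 405 nm absorbance ratio. Arachidonic acid at 40 uM (final) was turned over for 30 min at room temperature by 150 nM human 12hLO, pH 7.0 Hepes buffer, after 15 min compound preincubation.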
JMJD2A Tudor – JMJD2A Tudor domain (human) inhibition; Potency, µM (series often up to 114 µM), usual class: inhibitors; AlphaScreen JMJD2A-Tudor / H3K4me3 peptide binding; O75164; 4.4% of 390,000 active; note: nearly all actives have a fitted effect of over 50% in size
BAZ2B block – inhibitors of human BAZ2B bromodomain | Q9UIF8 | 4.4% of 360,000 active | AlphaScreen BAZ2B-H3K14Ac peptide displacement | Potency, µM (top dose mostly 114 µM), most hits filed as inhibitors | AID 504333; note: nearly all actives have a fitted effect of over 60% in size
Target sequence (Q9UIF8 whole entry, looked up): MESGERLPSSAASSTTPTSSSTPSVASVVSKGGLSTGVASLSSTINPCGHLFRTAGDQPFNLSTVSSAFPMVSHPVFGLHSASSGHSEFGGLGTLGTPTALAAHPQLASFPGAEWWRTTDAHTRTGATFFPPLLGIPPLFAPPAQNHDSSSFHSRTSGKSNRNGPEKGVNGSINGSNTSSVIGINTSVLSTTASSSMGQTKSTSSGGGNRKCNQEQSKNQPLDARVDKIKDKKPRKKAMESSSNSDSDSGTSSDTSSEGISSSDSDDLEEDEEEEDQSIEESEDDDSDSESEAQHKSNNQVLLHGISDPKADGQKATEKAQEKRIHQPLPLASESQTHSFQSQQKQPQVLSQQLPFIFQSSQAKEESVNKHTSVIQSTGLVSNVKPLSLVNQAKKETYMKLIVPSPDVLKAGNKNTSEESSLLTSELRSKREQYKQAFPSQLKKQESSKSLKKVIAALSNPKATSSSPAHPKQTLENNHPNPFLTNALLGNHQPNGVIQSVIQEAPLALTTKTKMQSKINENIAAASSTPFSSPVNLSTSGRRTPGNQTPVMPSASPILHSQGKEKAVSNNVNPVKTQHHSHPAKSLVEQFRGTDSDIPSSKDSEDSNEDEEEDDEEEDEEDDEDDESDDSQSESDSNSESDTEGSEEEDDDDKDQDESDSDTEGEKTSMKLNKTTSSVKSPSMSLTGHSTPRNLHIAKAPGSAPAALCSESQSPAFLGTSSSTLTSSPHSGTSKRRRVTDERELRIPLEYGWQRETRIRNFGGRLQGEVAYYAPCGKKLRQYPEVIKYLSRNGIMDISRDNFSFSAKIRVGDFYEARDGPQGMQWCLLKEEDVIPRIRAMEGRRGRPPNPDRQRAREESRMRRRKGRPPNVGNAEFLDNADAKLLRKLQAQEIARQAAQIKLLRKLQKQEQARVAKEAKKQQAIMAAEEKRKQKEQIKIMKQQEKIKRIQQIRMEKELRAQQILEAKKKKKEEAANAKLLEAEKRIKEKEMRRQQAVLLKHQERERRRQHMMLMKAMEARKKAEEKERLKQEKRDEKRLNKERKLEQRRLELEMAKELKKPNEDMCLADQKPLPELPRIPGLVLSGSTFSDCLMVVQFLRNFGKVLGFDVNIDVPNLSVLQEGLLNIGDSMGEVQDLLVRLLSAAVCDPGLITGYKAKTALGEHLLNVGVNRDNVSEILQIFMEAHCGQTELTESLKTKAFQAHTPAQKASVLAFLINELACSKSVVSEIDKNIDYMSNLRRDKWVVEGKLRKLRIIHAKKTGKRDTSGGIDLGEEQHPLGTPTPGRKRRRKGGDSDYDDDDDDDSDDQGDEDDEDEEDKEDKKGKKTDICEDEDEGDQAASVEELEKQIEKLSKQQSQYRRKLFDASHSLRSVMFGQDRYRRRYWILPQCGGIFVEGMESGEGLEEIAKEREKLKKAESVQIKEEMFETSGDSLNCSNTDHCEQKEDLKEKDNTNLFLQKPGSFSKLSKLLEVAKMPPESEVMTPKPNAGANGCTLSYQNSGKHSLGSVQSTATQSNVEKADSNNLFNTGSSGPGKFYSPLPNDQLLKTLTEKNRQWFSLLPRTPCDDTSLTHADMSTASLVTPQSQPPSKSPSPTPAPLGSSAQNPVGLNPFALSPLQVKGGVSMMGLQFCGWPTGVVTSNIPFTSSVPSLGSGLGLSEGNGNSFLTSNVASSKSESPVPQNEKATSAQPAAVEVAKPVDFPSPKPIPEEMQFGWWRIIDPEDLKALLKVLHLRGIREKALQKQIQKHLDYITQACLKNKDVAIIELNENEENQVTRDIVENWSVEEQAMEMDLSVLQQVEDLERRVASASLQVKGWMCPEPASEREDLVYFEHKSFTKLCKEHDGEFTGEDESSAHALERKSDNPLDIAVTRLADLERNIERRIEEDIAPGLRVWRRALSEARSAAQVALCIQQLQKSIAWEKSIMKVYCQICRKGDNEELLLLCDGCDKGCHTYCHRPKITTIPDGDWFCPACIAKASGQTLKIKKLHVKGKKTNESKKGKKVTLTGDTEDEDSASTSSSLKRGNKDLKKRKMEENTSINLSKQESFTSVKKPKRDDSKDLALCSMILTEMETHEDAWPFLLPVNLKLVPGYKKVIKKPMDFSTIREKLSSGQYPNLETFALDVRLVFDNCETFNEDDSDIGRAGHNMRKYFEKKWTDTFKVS
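AlphaScreen displacement: compounds (up to 110uM) incubated 30 min at room temperature with a preformed 50 nM BAZ2B/50 nM biotinylated H3K14Ac peptide complex in PBS pH 7.4 with Tween-20. Donor and acceptor beads at 10 ug/mL final added, 20 min light-protected before reading.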
HP1b binding inh – inhibitors of HP1-beta chromodomain binding to methylated histone tails. 0.56% of 390,000 active. Potency, µM (highest dose often 114 µM), usual class: inhibitors. P83916. AlphaScreen HP1-beta / biotin-H3K9me3 peptide binding. AID 540317; note: nearly all actives have a fitted effect of over 70% in size
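HP1-beta protein (50 nM final) preincubated 30 min at room temperature with biotinylated H3(1-18)K9me3 peptide (50 nM) in PBS pH 7.4, 0.01% Tween-20, then compound added for 30 min. AlphaScreen streptavidin donor/nickel chelate acceptor beads (10 ug/mL final), 30 min dark, luminescence read.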
A number is an active result; – = inactive; ? = inconclusive; · = no result shown; ! = a repeat was not active; [ ] = another dose, or the depositor's remark. A selection: hits, their analogues and other compounds. The true share with any hit is near 9%. Calls come from the whole dose curve; as a rule, active = well fitted curve in the direction sought with a large enough effect; inconclusive = small, poorly fitted or top-dose-only effect, or another doubt; inactive = no such curve, though single readings can be large; an effect the other way counts as inactive or inconclusive.

SMILES	G9a inh	PLK1 PBD block	ALOX12 inh	JMJD2A Tudor	BAZ2B block	HP1b binding inh
CNC(=O)Nc1cccc(-c2ccnc(C)n2)c1	·	–	–	–	–	–
CCOc1cc(/C=C(\C#N)C(=O)Nc2cccc(C(=O)O)c2)cc(Br)c1OC(=O)c1ccc(OC)cc1	56µM	9.5µM	45µM	56µM	50µM	?
Cc1ccc(S(=O)(=O)N(C)c2cc(S(=O)(=O)N3CCOCC3)c(C)cc2C)cc1	–	–	–	–	–	–
N#CSCC(=O)c1cccc2ccccc12	?	11µM	–	–	–	–
Cc1ccc(C(C)NC(=O)/C(C#N)=C\c2c(C)[nH]c3ccccc23)cc1 (stereo unspecified)	–	24µM	–	?	–	–
COc1ccc(-c2nc3ncccn3c2Nc2ccccc2C)cc1	·	·	–	·	·	·
O=c1[nH]c(SCc2cccc([N+](=O)[O-])c2)nc2[nH]ncc12	–	–	–	–	–	–
Cn1nnnc1SCCNCc1cc(Br)ccc1OCc1ccccc1Cl	–	·	–	–	–	–
CC(C)Oc1ccc(-c2nc3c(C#N)c[nH]n3c2NC2CCCCC2)cc1	?	·	–	–	–	–
Cc1cc(C(=O)N2CCc3c([nH]c4ccccc34)C2c2cccc(Cl)c2)nn1C (stereo unspecified)	39.8µM	–	–	?	?	–
O=[N+]([O-])/C=C/c1cc2ccccc2[nH]1	18µM	?	–	–	–	–
CCc1ccc(NC(=O)c2oc3c(c2C)-c2[nH]ncc2CC3)cc1	?	·	?	–	–	–
Cc1cc(OCC(=O)Nc2cnn(CCCC(=O)O)c2)ccc1Cl	14µM!	–	?	–	–	–
COc1cc(CN2CCCC(CO)(Cc3cccc(Cl)c3)C2)cc(OC)c1O (stereo unspecified)	50.1µM	–	?	–	–	–
O=C(OCC(=O)N1CCCCCC1)c1ccc(Cl)c(S(=O)(=O)N2CCCC2)c1	–	11µM	–	20µM	·	?
CCOc1ccccc1-n1c(C)cc(C=O)c1C	–[12.7 µM]	–	–	–	–	–
COc1ccc2c(C)cc(N3CCN(c4ccc(F)cc4)CC3)nc2c1	–	–	–	–	–	–
Cc1cc(=O)oc2cc(OCC(=O)N3c4ccccc4CC3C)ccc12 (stereo unspecified)	–	–	–	–	–	–
Cc1ccc(NCc2ccccc2O)c(C)c1	45µM	–	–	?	32µM	–
CCN1CCOC(=O)C1CC(=O)Nc1cc(C)ccc1OC (stereo unspecified)	10µM	·	–	–	–	–
Cc1ccc(C=Nc2cc([N+](=O)[O-])ccc2C)s1	–	–	–	–	–	–
Cc1n[nH]c(=S)n(/N=C/c2cccc([N+](=O)[O-])c2)c1=O	–	–	?	?	–	–
Cc1ccc(S(=O)(=O)N2[C@@H](c3ccc(Br)cc3)C(C(=O)O)=CC[C@H]2c2ccc(Cl)cc2)cc1	·	27µM	?	–	·	–
COc1cccc(/C=N/NC(N)=S)c1OCc1ccccc1Cl	–	–	28µM	–	?	–
O=C(Oc1ccc(-c2cnc3ccccc3n2)cc1)c1cc([N+](=O)[O-])ccc1Cl	28µM	–	–	–	–	–
SMILES	G9a inh	PLK1 PBD block	ALOX12 inh	JMJD2A Tudor	BAZ2B block	HP1b binding inh
COc1ccc(C2c3[nH]c4ccccc4c3C[C@H]3C(=O)N(C4CCN(Cc5ccccc5)CC4)CC(=O)N23)c(OC)c1 (stereo partly specified)	?	?	–	22µM	–	–
COc1cc(/C=C2\SC(=S)N(CC(=O)O)C2=O)ccc1OS(=O)(=O)c1ccc(C)cc1	–[0.501 µM]	21µM	?	?	–	?
Cc1nonc1CN(C)C(=O)c1ccc(OC2CCN(Cc3ccccn3)CC2)cc1	?	–	–	–	–	–
CC(C)(C)c1ccc(/C=C2\CCc3ccccc3C2=O)cc1	·	·	–	·	·	·
CC(=O)Nc1n[nH]c(S(=O)(=O)Cc2ccc(Cl)cc2Cl)n1	44.7µM	–	?	50.1µM	?	–
COC(=O)CSC1=C(C#N)C(=O)NC(c2ccccc2)S1 (stereo unspecified)	?	?	?	?	50µM	–
Cc1cnc(=O)[nH]c1SCc1ccc([N+](=O)[O-])cc1	63µM	?	–	–	?	–
CCc1cn[nH]c1C1CCCN(C(=O)c2cnn(-c3ccccc3OC)c2)C1 (stereo unspecified)	·	·	–	·	·	·
COc1ccc(S(=O)(=O)N2CCC(C(=O)NCc3cccs3)CC2)cc1	–	–	–	–	–	–
COc1ccc(S(=O)(=O)N(CC(=O)NC(C)C)Cc2ccccc2)cc1	–	–	–	–	–	–
CCN(CC)CCCNc1cc(C)nc2cc(-c3cccs3)nn12	45µM	–	–	–	–	–
CCOP(=O)(OCC)C(C)(C)NC(=O)c1cc([N+](=O)[O-])cc([N+](=O)[O-])c1	–	–	–	–	–	–
CCN(CC)CCOC(=O)C1(c2ccccc2)CCCC1	–[12.7 µM]	–	?	–	–	–
CC(C)(C)NCC(O)COc1c(F)cc(Br)cc1F (stereo unspecified)	–	–	–	–	–	–
CCOC(=O)N1CCN(c2ccc(O)cc2)CC1	2.82µM	–	?	35.5µM	–	–
CC(=O)Nc1ccc(Nc2c3c4c(cccc4n(C)c2=O)C(=O)c2ccccc2-3)cc1	–	6.7µM	–	?	?	–
Clc1ccc(CSc2ncccn2)cc1	–	–	–	–	–	–
COc1ccc(CCNCC(O)COc2cccc(C(C)=O)c2)cc1OC (stereo unspecified)	–	–	–	25µM	71µM	?
NC(N)=NCc1cccc(I)c1	–	–	–	–	–	–
CN(C)c1ccc(-c2nc(N(C)Cc3ccco3)c3ccccc3n2)cc1	·	·	–	·	·	·
Cc1ccc(-c2n[nH]c(=S)n2Cc2ccccc2)cc1	1.6µM	–	40µM	40µM	–	–
COc1ccc(N2CCN(CC(=O)c3ccc(O)c(C)c3O)CC2)cc1	40µM	–	–	?	?	–
Cc1ccc([C@@H]2CC=C(C(=O)O)[C@H](c3ccc(Cl)cc3)N2S(=O)(=O)c2ccc(C)cc2)cc1	–[2.33 µM]	?	?	–	–	–
COc1ccc(-c2cc(C[C@H]3CNCC[C@H]3CC(=O)NCc3ccc(F)cc3)no2)cc1	·	·	–	·	·	·
COCCn1c(SCC(=O)Nc2ccc(C(F)(F)F)cc2)nc2c([nH]c3ccccc32)c1=O	–	·	?	–	–	–
SMILES	G9a inh	PLK1 PBD block	ALOX12 inh	JMJD2A Tudor	BAZ2B block	HP1b binding inh
CC(C)OCCCNC(=O)C1CCCCC1	·	·	–	·	·	·
O=C(COC(=O)CCC1CCCC1)Nc1ccc2c(c1)OCO2	·	·	–	·	·	·
Cc1ccc(NC(=O)C(=O)NCCc2c[nH]c3ccccc23)c(C)c1	–	–	–	–	·	–
COc1ccc(-c2c(=O)n(OCc3ccccc3[N+](=O)[O-])c3ccccc3[n+]2[O-])c(OC)c1	45µM	–	–	–	–	–
C#CCOCCOCCOCCNc1nc(OC)nc(N2CCN(C(=O)[C@H](CCCCN)n3cc(C(N)CO)nn3)CC2)n1 (stereo partly specified)	–[12.7 µM]	·	·	·	?	·
Cc1ccc(Nc2nc(-c3ccc(S(=O)(=O)N4CCCC4)cc3)cs2)cc1C	45µM	–	–	?	?	–
CC(C)CNS(=O)(=O)c1cc(C(=O)N2CCOCC2)c(Cl)cc1Cl	–	–	–	–	–	–
COc1ccc(C2C3=C(CCCC3=O)Nc3nc(-c4cc(OC)c(OC)c(OC)c4)nn32)cc1OC (stereo unspecified)	40µM	–	–	–	–	–
CC(=O)N(C)C1=C(O)c2ccccc2C(=O)C1=O	79µM	–	–	–	?	–
